Reference: PubChem BioAssay AID504635 (The Scripps Research Institute Molecular Screening Center, 2011)
The list shows a part of the results. Active and inactive are the calls of the source. No stated cut-off is given here; in the data, active means inhibition above about 18%; inactive means the rest.

target: Troponin I, cardiac muscle (Homo sapiens) + Troponin T, cardiac muscle (Homo sapiens) + Troponin C, slow skeletal and cardiac muscles (Homo sapiens) (UniProt P19429+P45379+P63316); assay: calcium desensitizers of cardiac thin filaments – biochemical, fluorescence readout, confirmation (AID 504635); conditions: reconstituted cardiac thin filaments, calcium sensitivity fluorescence; at 7.15 µM; stronger effect = higher value

Row | Compound | inhibition
1 | Cc1ccc(S(=O)(=O)N(CC(=O)Nc2cccc([N+](=O)[O-])c2)Cc2ccc(Cl)cc2)cc1 | -1.82% (inactive)
2 | O=C(O)c1cccc(S(=O)(=O)Nc2ccc(O)cc2Sc2nc3ccccc3s2)c1 | -6.09% (inactive)
3 | COC(=O)CCc1sc(Nc2ccc(Br)cc2)nc1-c1ccc(OC)cc1 | 1.8% (inactive)
4 | C/C(=N\NC(=O)C(N)=O)c1ccc2c(c1)OCCO2 | -2.4% (inactive)
5 | Cc1cc(NC(=O)CCC(=O)N(CC(=O)NCC2CCCO2)c2ccccc2)no1 (stereo not given) | -4.68% (inactive)
6 | COc1cccc(CNC(=O)C(=O)NCCC2CCCCN2S(=O)(=O)c2ccc(C)cc2)c1 (stereo not given) | -4.1% (inactive)
7 | O=c1ccc2c(-c3ccccc3S(=O)(=O)O)c3ccc(O)c(O)c3oc-2c1O | 154% (active)
8 | CC1CCCC(NC(=O)COC(=O)[C@@H]2CC(O)CN2S(=O)(=O)c2ccc3c(c2)OCCO3)C1C (stereo not given in full) | -1.77% (inactive)
9 | Cc1ccc(NC(=O)NC2CCCCC2)cc1S(=O)(=O)N1CCOCC1 | -0.15% (inactive)
10 | C=CCNC(=O)COC(=O)c1ccccc1C(=O)N(C)C1CCCCC1 | 0.72% (inactive)
11 | Cc1cccc(N(C(=O)Cc2cccs2)C(C(=O)NC2CCCC2)c2ccsc2)c1 (stereo not given) | -3.11% (inactive)
12 | COC(=O)c1cccc(N(CC(=O)NCC2CCCO2)C(=O)CCC(=O)Nc2cc(C)on2)c1 (stereo not given) | -2.6% (inactive)
13 | COc1ccc(NC(=O)CC2COc3ccccc3O2)c(OC)c1 (stereo not given) | -2.46% (inactive)
14 | COc1cc(OC)cc(C(=O)NCC(=O)OCc2csc(-c3ccccc3)n2)c1 | 2.35% (inactive)
15 | CCCCn1c(=O)c(C(C)=O)c(O)c2ccccc21 | -4.91% (inactive)
